The target in assay [1] is Lysosomal acid glucosylceramidase (Homo sapiens) (UniProt P04062). Nature of the assay: Glucocerebrosidase-p2 (AID 348; in the data active = potency below about 10 µM; note: potency is the fitted concentration of half-maximal effect). Particulars: purified GBA, blue fluorogenic substrate, 40 min. The method, boiled down:
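Compounds titrated from 0.6 nM upwards against 0.2 nM enzyme in pH 5.9 citric acid/KH2PO4, taurocholate, tween-20; blue fluorogenic substrate 80 uM, 40 min room temperature, stopped and read Ex 365/Em 440 for AC50.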

Assay [2] is described as follows: AP1 Signaling Pathway (AID 357).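 Note: ME-180 reporter cells stimulated with EGF at its EC50 level; % is set by controls: 0 for no effect and ±100 for the full control effect.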 Particulars: ME-180 AP-1-bla reporter, EGF-induced, beta-lactamase ratio, 5 h; at 7.69 µM (top of the series) unless noted. A digest of the protocol:
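AP-1-bla ME-180 cells, Opti-MEM + 0.5% dialyzed FBS, plated overnight 37 °C. Cpd titration + EC50 EGF, 5 h 37 °C. CCF4 2.5 h RT; ex 405, em 460/530 ratio → %activity, AC50.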

For assay [3], the target named is Cytochrome P450 1A2 (Homo sapiens) (UniProt P05177). Nature of the assay: p450-cyp1a2 (AID 410; calls by dose curve; note: potency is the fitted concentration of half-maximal effect). Particulars: recombinant CYP1A2, luciferin-ME demethylation, luminescence; series mostly up to 11.4 µM. The method, boiled down:
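Human CYP1A2 (20nM) demethylated Luciferin-ME at its Km (100uM) in 100mM KPO4. After 10 min compound preincubation, NADPH regeneration ran the reaction 60 min at room temperature. Luciferin was read by luminescence, normalized to 57 uM furafylline.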

Assay [4] can be described thus: NFAT Signaling Pathway (AID 444).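 Note: carbachol stimulus at about its EC50 of 1 µM final; % is set by controls: 0 for no effect and ±100 for the full control effect.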 Particulars: Jurkat NFAT-bla M1, carbachol, beta-lactamase ratio, 5 h; at 7.69 µM (top of the series) unless noted. A digest of the protocol: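 Jurkat cells with NFAT-driven β-lactamase reporter and co-expressed M1 receptor, stimulated with carbachol (final 1 uM, ~EC50), compound titration, 5 h at 37 °C. CCF4 loaded 1 h at RT; 460/530 nm ratio gave %activity and AC50.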

Assay [5] concerns the target Glucocorticoid receptor (Homo sapiens) (UniProt P04150). Nature of the assay: GR-GFP Redistribution (AID 450;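 active = compounds whose dose series gives a full or clear partial fitted curve of increased nuclear translocation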; note: potency is the fitted concentration of half-maximal effect). Particulars: U2OS GR-GFP nuclear translocation, laser cytometry, 2 h.
Assay [6] shares this target. The assay can be described thus: GR-EFC Redistribution (AID 451; calls by dose curve; note: potency is the fitted concentration of half-maximal effect). Particulars: CHO-K1 GR-EFC translocation, beta-gal luminescence, 2 h. A digest of the protocol:
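CHO-K1 cells expressing nuclear EA and GR-ED fragments of b-gal; compounds titrated up to 46 uM final, 2 h at 37 C. GR nuclear translocation read as complemented b-gal luminescence after 1 h RT detection.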

Assay [7] has as its target Mitogen-activated protein kinase 10 (Mus musculus) (UniProt Q61831). The assay can be described thus: JNK3 AlphaScreen Assay (AID 530).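 Note: kinase came from lysate of stimulated human HepG2 cells; signal reports phosphorylation of biotinylated GST-cJun 1-79 at Ser73 with 10 µM ATP; % is set by controls: 0 for no effect and ±100 for the full control effect.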 Particulars: JNK3 lysate, c-Jun phosphorylation; series mostly up to 11.4 µM. The method, boiled down: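 qHTS format: compounds tested as titrations against IL-1beta/TNF-alpha-activated HepG2 lysate JNK3 with biotin-GST-cJun substrate and 10 uM ATP at room temperature. Loss of anti-phospho-cJun AlphaScreen signal indicates inhibition.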
Background: Alpha assays give light when donor and acceptor beads are brought close together.

For assay [8], the target named is 3',5'-cyclic-AMP phosphodiesterase 4B (Homo sapiens) (UniProt Q07343). The assay can be described thus: qHTS Assay for Inhibitors of PDE-IV (AID 607; active = well fitted activation curve with a large enough effect in the main read-out, with a control signal flat, not every such curve was filed as active; note: % of control where 0% means no effect). Particulars: HEK293 ACTOne CNG channel cells, membrane potential fluorescence; series mostly up to 22.9 µM. A digest of the protocol: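 Cell-based read-out of cAMP via a modified cyclic nucleotide-gated channel and membrane potential dye (535/590 nm) in HEK293 cells expressing PDE4 endogenously. Compounds tested up to 22.9 uM final; 100 uM RO 20-1724 reference.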
Chain of 3',5'-cyclic-AMP phosphodiesterase 4B (Homo sapiens) (Q07343 whole entry, looked up): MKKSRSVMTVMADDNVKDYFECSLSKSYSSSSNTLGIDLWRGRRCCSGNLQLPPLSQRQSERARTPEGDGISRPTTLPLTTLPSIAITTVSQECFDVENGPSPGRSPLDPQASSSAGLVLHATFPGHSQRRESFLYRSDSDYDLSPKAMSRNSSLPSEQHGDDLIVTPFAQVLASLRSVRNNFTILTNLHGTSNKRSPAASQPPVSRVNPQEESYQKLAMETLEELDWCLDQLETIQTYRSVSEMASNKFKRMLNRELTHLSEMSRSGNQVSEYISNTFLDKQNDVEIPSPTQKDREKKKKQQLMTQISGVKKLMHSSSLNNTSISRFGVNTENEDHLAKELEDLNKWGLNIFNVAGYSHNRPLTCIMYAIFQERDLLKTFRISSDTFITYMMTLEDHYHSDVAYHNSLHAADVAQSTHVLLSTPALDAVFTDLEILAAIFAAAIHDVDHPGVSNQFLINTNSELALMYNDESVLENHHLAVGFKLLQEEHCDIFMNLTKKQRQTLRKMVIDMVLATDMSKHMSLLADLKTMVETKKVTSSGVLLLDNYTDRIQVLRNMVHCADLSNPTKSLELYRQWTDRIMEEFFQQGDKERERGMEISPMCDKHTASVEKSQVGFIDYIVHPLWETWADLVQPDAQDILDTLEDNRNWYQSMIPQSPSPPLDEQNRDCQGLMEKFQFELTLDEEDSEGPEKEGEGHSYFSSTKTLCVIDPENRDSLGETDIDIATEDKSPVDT
For orientation: Quantitative high-throughput screening tests each substance at several concentrations.

For assay [9], the target named is Cytochrome P450 3A4 (Homo sapiens) (UniProt P08684). Nature of the assay: qHTS Assay for Activators of Cytochrome P450 3A4 (AID 885; active = well fitted curve in the direction sought with a large enough effect; an effect the other way counts as inactive or inconclusive; note: nearly all actives have a fitted effect of over 65% in size). Particulars: recombinant CYP3A4, Luciferin-PPXE luminescence, 60 min; series mostly up to 11.4 µM. The method, boiled down:
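Signal was normalized against complete inhibition by 57 uM ketoconazole. The reaction used 20nM CYP3A4 with 25uM Luciferin-PPXE, 10-min compound preincubation and a 60-min NADPH-supported step at RT.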

The target in assay [10] is Cytochrome P450 2D6 (Homo sapiens) (UniProt P10635). The assay can be described thus: qHTS Assay for Inhibitors and Substrates of Cytochrome P450 2D6 (AID 891; active = well fitted curve in the direction sought with a large enough effect; an effect the other way counts as inactive or inconclusive; note: potency is the fitted concentration of half-maximal effect; nearly all actives have a fitted effect of over 60% in size). Particulars: recombinant CYP2D6, luciferin-ME EGE luminescence; series mostly up to 11.4 µM. A digest of the protocol: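 Human CYP2D6 (5 nM) with 30 uM Luciferin-ME EGE (at Km) in 100 mM KPO4, compound preincubated 10 min, then NADPH regeneration system for 60 min at room temperature. Luciferin read by luminescence; normalized to 1.43 uM quinidine.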
Chain of Cytochrome P450 2D6 (Homo sapiens) (P10635 whole entry, looked up): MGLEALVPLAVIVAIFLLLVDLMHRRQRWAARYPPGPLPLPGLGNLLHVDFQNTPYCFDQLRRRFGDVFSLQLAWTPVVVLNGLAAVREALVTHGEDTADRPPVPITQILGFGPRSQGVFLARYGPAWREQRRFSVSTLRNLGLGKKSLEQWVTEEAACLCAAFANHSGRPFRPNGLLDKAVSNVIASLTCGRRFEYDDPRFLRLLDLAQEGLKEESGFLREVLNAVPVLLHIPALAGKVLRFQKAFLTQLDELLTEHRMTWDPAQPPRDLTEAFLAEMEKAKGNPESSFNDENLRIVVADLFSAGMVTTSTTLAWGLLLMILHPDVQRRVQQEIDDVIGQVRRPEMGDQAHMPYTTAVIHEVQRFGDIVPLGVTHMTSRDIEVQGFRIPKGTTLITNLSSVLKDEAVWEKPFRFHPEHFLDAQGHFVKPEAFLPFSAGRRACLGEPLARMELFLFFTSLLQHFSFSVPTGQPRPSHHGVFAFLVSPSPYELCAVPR

Assay [11] can be described thus: qHTS Assay for Identification of Small Molecule Agonists for Hypoxia Response Element Signaling Pathway (AID 914; active = well fitted activation curve with a large enough effect in the signal ratio, with a control signal flat, not every such curve was filed as active; the % refers to the signal ratio; note: % of control where 0% means no effect). Particulars: ME-180 HRE-bla reporter, beta-lactamase ratio, CoCl2, 17 h; activation: active compounds read high. The method, boiled down:
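HRE-bla ME-180 cells with beta-lactamase reporter under hypoxia response element, compounds with EC50 CoCl2 for 17 hours at 37 C. CCF4 substrate, 460nm/530nm emission ratio gave %Activity; AC50 from titration series.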

The nature of assay [12]: Stat Signaling Pathway (AID 446).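 Note: ME-180 cervical cancer cells given 40 pM IL-6 alongside compound; SIE-controlled beta-lactamase reporter measured as 460/530 nm FRET emission ratio; % is set by controls: 0 for no effect and ±100 for the full control effect.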 Particulars: ME-180 SIE beta-lactamase reporter, IL-6 stimulated, 5 h; at 7.69 µM (top of the series) unless noted. The method, boiled down:
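Reporter line: ME-180 cervical carcinoma, SIE-beta-lactamase. Treatment: compound with 40 pM IL-6, 5 hrs, 37 C, in low-serum OPTI-MEM with 10 mM HEPES pH 7.3. Detection: 460/530 nm fluorescence.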

Assay [13] has as its target Cytochrome P450 2C9 (Homo sapiens) (UniProt P11712). The assay can be described thus: qHTS Assay for Inhibitors and Substrates of Cytochrome P450 2C9 (AID 883; active = well fitted curve in the direction sought with a large enough effect; an effect the other way counts as inactive or inconclusive; note: potency is the fitted concentration of half-maximal effect; nearly all actives have a fitted effect of over 60% in size). Particulars: recombinant CYP2C9, luciferin-H luminescence, 60 min; series mostly up to 11.4 µM. The method, boiled down:
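Signal: luciferase luminescence reporting luciferin produced by CYP2C9. Conditions: 10nM enzyme, Luciferin-H 100uM at KM, 25mM KPO4, 37C, 60 min NADPH-driven reaction. Reference: 57uM sulphaphenazole as 100% inhibition.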

The target of assay [14] is Cytochrome P450 2C19 (Homo sapiens) (UniProt P33261). The assay can be described thus: qHTS Assay for Inhibitors and Substrates of Cytochrome P450 2C19 (AID 899; active = well fitted curve in the direction sought with a large enough effect; an effect the other way counts as inactive or inconclusive; note: potency is the fitted concentration of half-maximal effect; nearly all actives have a fitted effect of over 60% in size). Particulars: recombinant CYP2C19, luciferin-H EGE luminescence; series mostly up to 11.4 µM. A digest of the protocol:
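Signal comes from luciferase acting on luciferin released by CYP2C19-mediated hydroxylation of Luciferin-H EGE, 10uM (KM). Assay mix: 5nM enzyme, 50mM KPO4; 60 min at 37C with NADPH regeneration. Data normalized against 57uM ketoconazole.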

Assay [15] concerns the target Cytochrome P450 3A4 (Homo sapiens) (UniProt P08684). The assay can be described thus: qHTS Assay for Inhibitors and Substrates of Cytochrome P450 3A4 (AID 884; active = well fitted curve in the direction sought with a large enough effect; an effect the other way counts as inactive or inconclusive; note: potency is the fitted concentration of half-maximal effect; nearly all actives have a fitted effect of over 50% in size). Particulars: recombinant CYP3A4, Luciferin-PPXE luminescence; series mostly up to 57.1 µM. The method, boiled down:
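20 nM human CYP3A4 with 25 uM Luciferin-PPXE (at KM) in 200 mM KPO4, preincubated 10 min with compound; NADPH regeneration started a 60 min RT reaction. Luciferin detected by luminescence, normalized to 57 uM ketoconazole as full inhibition.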

Values without a mark were called inactive. Records with an inconclusive call do not appear. Activity calls are given as the source filed them. Unless noted, calls come from the whole dose curve; as a rule, active = well fitted curve in either direction with a large enough effect (not every such curve was filed as active); inconclusive = small, poorly fitted or top-dose-only effect, or another doubt; inactive = flat fitted curve, though single readings scatter. Where only a bound is given, the exact number is not on record here.

Chain of Lysosomal acid glucosylceramidase (Homo sapiens) (P04062 whole entry, looked up): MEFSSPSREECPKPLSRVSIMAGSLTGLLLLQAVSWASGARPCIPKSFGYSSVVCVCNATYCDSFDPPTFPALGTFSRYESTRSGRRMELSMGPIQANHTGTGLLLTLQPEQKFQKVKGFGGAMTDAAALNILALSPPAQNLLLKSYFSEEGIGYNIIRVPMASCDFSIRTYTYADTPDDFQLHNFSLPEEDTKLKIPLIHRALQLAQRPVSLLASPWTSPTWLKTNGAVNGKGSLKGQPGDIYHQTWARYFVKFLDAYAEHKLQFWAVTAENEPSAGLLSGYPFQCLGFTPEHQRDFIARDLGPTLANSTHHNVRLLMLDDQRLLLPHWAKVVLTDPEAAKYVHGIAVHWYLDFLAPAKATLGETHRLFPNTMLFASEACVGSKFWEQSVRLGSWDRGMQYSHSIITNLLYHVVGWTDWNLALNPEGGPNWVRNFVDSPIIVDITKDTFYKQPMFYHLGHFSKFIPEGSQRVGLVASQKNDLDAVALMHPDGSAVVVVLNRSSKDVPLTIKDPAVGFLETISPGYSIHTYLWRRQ
Chain of Cytochrome P450 1A2 (Homo sapiens) (P05177 whole entry, looked up): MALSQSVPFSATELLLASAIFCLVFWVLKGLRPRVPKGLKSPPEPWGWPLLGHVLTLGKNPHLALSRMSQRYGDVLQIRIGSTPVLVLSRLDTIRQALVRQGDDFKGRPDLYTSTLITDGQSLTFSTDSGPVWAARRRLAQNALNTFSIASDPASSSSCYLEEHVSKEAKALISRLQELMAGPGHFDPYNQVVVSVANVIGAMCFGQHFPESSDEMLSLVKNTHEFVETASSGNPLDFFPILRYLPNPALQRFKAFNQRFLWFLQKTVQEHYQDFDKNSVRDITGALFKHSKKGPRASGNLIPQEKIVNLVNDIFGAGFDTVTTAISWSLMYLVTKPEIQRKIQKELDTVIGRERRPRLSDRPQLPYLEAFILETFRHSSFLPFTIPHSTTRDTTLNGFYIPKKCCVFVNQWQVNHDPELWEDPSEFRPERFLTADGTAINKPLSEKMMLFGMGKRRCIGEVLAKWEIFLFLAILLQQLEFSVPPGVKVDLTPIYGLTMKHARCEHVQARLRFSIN
Chain of Glucocorticoid receptor (Homo sapiens) (P04150 whole entry, looked up): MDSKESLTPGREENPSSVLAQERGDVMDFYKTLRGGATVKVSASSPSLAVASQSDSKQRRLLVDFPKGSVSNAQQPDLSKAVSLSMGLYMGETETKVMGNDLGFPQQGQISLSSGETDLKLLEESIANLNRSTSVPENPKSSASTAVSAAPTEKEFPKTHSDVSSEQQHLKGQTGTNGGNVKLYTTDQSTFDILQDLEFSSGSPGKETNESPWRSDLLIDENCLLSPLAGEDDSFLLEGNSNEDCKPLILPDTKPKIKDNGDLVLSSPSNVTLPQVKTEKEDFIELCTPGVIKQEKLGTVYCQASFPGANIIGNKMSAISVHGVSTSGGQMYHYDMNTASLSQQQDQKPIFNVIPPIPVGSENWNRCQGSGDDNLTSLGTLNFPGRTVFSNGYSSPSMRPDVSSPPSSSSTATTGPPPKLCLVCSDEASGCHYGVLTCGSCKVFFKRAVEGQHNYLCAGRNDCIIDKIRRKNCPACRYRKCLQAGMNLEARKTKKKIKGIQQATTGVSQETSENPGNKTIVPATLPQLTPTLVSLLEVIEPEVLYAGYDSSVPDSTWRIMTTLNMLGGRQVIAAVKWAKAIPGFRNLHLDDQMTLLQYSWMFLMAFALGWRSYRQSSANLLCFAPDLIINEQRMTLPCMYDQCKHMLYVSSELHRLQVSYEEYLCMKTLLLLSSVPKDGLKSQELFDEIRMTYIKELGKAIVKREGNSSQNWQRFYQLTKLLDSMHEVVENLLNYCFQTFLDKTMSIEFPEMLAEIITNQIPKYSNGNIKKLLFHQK
Chain of Cytochrome P450 3A4 (Homo sapiens) (P08684 whole entry, looked up): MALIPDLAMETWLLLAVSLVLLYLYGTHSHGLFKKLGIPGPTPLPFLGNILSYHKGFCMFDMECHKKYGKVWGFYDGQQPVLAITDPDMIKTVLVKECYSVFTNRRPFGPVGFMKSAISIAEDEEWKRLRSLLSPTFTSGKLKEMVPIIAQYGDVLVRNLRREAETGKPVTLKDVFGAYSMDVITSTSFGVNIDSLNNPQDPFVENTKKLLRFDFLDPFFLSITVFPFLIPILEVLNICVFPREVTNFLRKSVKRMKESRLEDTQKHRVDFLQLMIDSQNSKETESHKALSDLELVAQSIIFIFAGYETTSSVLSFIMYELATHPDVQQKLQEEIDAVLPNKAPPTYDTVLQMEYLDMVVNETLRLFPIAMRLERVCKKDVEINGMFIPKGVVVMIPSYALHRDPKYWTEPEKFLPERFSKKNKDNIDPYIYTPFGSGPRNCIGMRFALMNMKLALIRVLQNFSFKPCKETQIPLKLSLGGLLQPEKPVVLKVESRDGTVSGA
Chain of Cytochrome P450 2C19 (Homo sapiens) (P33261 whole entry, looked up): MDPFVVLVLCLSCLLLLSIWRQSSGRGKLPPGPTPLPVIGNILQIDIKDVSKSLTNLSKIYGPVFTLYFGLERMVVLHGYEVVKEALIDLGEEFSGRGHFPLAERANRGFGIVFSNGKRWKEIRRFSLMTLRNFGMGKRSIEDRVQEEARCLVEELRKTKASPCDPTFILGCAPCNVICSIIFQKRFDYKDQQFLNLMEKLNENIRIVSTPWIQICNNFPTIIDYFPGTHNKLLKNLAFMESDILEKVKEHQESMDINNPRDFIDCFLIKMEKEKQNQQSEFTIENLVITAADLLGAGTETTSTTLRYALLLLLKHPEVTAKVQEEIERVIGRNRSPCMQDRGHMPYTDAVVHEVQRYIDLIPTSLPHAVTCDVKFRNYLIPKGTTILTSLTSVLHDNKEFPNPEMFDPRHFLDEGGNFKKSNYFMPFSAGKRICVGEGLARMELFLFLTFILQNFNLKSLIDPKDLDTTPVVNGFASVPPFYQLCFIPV
Chain of Cytochrome P450 2C9 (Homo sapiens) (P11712 whole entry, looked up): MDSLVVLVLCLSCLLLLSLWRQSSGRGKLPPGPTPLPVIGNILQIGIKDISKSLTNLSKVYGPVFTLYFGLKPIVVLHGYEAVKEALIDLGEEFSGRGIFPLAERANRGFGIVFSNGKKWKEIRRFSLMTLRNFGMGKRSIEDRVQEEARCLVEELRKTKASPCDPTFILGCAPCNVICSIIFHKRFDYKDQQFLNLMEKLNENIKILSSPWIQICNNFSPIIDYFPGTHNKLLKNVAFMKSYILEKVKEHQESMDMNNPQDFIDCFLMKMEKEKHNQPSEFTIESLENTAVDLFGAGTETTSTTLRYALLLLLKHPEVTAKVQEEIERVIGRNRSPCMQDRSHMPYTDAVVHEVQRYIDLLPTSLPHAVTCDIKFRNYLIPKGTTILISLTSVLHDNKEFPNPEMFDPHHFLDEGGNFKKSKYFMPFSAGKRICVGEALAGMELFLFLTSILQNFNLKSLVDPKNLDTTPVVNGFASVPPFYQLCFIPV

With `COCCNc1nc(-c2ccc(C(=O)N(C)C)cc2)nc2ccccc12`, the Potency in assay [1] was over 11.4 µM; in assay [3] it was 20 µM (active); in assay [5], over 46 µM; in assay [6], over 46 µM. Moreover, the activity change, negative = inhibition in [2] was 11.7%; in [4] it was 17.9%. In addition, the Potency entry in assay [7], in [8] and in assay [9] was “inactive” in each case.

As to `CCCCn1cnc2c(c(CC#N)nn2-c2ccccc2)c1=N`, the Potency was over 11.4 µM in assay [1]; 1 µM (active) in [3]; over 46 µM in assay [5]; over 9.22 µM in assay [6]; 0.398 µM (active) in assay [10]. The activity change, negative = inhibition in assay [2] is -12%; in assay [4] it was -1.01%. Moreover, the Potency entry in assay [7] was “inactive”. Moreover, the activation in [11] is 16.2%.

For the compound `OCCN(CCO)c1ncnc2nc[nH]c12`, the Potency was over 11.4 µM in [1], over 46 µM in assay [5] and over 9.22 µM in assay [6]. Further, the activity change, negative = inhibition in [2] is -2.15%. The Potency entry in [3], in assay [7] and in [8] was “inactive” each time. Further, the activity, negative = inhibition in assay [12] was -0.624%.

Turning to `CC1=c2c(oc3cc(O)c(Nc4c(C)cc(O)cc4O)c(C)c23)=CC(=O)C1=Nc1c(C)cc(O)cc1O`, the Potency in [1] was over 11.4 µM; in assay [3], 3.16 µM (active); in [5] it was over 46 µM; in assay [6], over 9.22 µM; in [13], 3.16 µM (active); in assay [14], 3.16 µM (active). The activity change, negative = inhibition is -6.5% in assay [2] and -22.3% in assay [4]. In addition, the Potency result in [8] was “inactive”.

As to `Cn1c(Sc2ccc(-c3cccnc3)n2C)ccc1-c1cccnc1`, the Potency in assay [1] was over 11.4 µM; in [3], 0.398 µM (active); in [5], over 46 µM; in assay [6] it was over 9.22 µM; in [15], 0.631 µM (active). Also, the activity change, negative = inhibition in [2] is 1.8%; in assay [4] it was -29.9%. The Potency entry in assay [8] and in assay [9] was “inactive” each time.

Take `CN(C)CCCN1c2ccccc2Sc2cnccc21`: the Potency in assay [1] is over 11.4 µM; in assay [3], 0.501 µM (active); in assay [5], over 46 µM; in [6], over 9.22 µM; in assay [15], 1.58 µM (active); in assay [10] it was 1.58 µM (active). Besides, the results for the activity change, negative = inhibition in assay [2] and in assay [4] were 6.06% and -14.8%, respectively. In addition, the Potency entry in assay [7], in assay [8] and in [9] was “inactive” throughout.

For the compound `COCCn1c(=O)c(-c2ccccc2)nc2cnc(Nc3ccccc3)nc21`, the Potency in [1] was over 11.4 µM; in [3], 5.01 µM (active); in assay [5] it was over 9.22 µM; in assay [6], over 46 µM. The activity change, negative = inhibition in [2] was -24.1%; in [4], 10.4%. The Potency entry in [7] and in assay [9] was “inactive” each time.

On to `Cc1cccc(C)c1NC(=O)Nc1ccc(S(N)(=O)=O)cc1`, for which the values for the Potency in assay [1], in [5] and in assay [6] were over 11.4 µM, over 46 µM and over 9.22 µM, respectively. Further, the activity change, negative = inhibition was 3.48% in assay [2], -10.8% [at 2.29 µM] in assay [3] and 11% in [4]. For the same compound, the Potency result in [7] and in assay [8] was “inactive” in each case. Further, in [11], the activation is 13.8%.
